The values that follow come from PubChem BioAssay (EPA / NIEHS).

Molecules are shown by their SMILES. Records with an inconclusive call do not appear. Activity calls are given as the source filed them. Rule for the calls, unless noted: active = hit-call score of the fitted dose curve at least 0.9, where 1 is the maximum; inactive = score below 0.9.

A word on the AC50: it is the midpoint of the concentration-response curve, whichever way the signal moves.

One assay relates to IYD (gene 389434). The assay is described as follows: CCTE_GLTED_hIYD: CCTE's human Iodotyrosine Deiodinase (xIYD) Inhibition Assay, Great Lakes Toxicology and Ecology Division (GLTED) Lab (AID 2284317; active = hit-call score of the fitted dose curve at least 0.9, where 1 is the maximum;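 note: cell-free human IYD enzyme made in baculovirus insect cells; iodide freed from monoiodotyrosine measured by cerium arsenite color change at 420 nm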).
Conditions: not given
The essentials:
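hIYD: baculovirus-expressed human IYD deiodinated monoiodotyrosine for 3 h with test chemical; free iodide was measured by Sandell-Kolthoff absorbance at 420 nm and normalized to MNT and DMSO/NaOH controls.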
As to `O=C(OC[C@H]1O[C@@H](OC(=O)c2cc(O)c(O)c(OC(=O)c3cc(O)c(O)c(O)c3)c2)[C@H](OC(=O)c2cc(O)c(O)c(OC(=O)c3cc(O)c(O)c(O)c3)c2)[C@@H](OC(=O)c2cc(O)c(O)c(OC(=O)c3cc(O)c(O)c(O)c3)c2)[C@@H]1OC(=O)c1cc(O)c(O)c(OC(=O)c2cc(O)c(O)c(O)c2)c1)c1cc(O)c(O)c(OC(=O)c2cc(O)c(O)c(O)c2)c1`, the AC50 was 13.3 µM (active).
Regarding `CN(C)c1ccc(N=NS(=O)(=O)O)cc1`, the AC50 was 47.9 µM (active).
The same measure, in the same setting: the result for `CCOc1cccc(-n2cc(C(=O)N3CCN(c4cc(C(=O)O)c5ccccc5c4)CC3)nc2-c2ccc(C)cc2)c1` reads 116 µM (active).

System in the next assay: not listed separately
The assay is described as follows: CCTE_Deisenroth_5AR_NBTE_donor: CCTE's 5alpha-reductase NanoBRET Target Engagement Assay […], Deisenroth Lab (AID 2284319). The settings on record: actives raise or lower the signal. The essentials: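 HEK293T cells were reverse transfected with an SRD5A2-NanoLuc vector for 20 h, exposed to test chemical (8 points, 10 nM - 29.9 uM) for 3 h, then testosterone tracer for 2 h more. Donor luminescence (460 nm) was read; bidirectional fit versus DMSO.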
Take `Nc1ccc(Nc2ccccc2)cc1`: the AC50 was 28.3 µM (active).
The same measure, in the same setting: the result for `CCOC(=O)c1ccc(C2CCC(NC[C@H](O)COc3ccc(O)c(NS(C)(=O)=O)c3)CC2)cc1` (stereo partly specified) reads 62.7 µM (active).
On to `O=C(OC[C@H]1O[C@@H](OC(=O)c2cc(O)c(O)c(OC(=O)c3cc(O)c(O)c(O)c3)c2)[C@H](OC(=O)c2cc(O)c(O)c(OC(=O)c3cc(O)c(O)c(O)c3)c2)[C@@H](OC(=O)c2cc(O)c(O)c(OC(=O)c3cc(O)c(O)c(O)c3)c2)[C@@H]1OC(=O)c1cc(O)c(O)c(OC(=O)c2cc(O)c(O)c(O)c2)c1)c1cc(O)c(O)c(OC(=O)c2cc(O)c(O)c(O)c2)c1`, for which the result was inactive.
On the same count and under the same terms, then `CC[C@H]1OC(=O)[C@H](C)[C@@H](O[C@H]2C[C@@](C)(OC)[C@@H](O)[C@H](C)O2)[C@H](C)[C@@H](O[C@@H]2O[C@H](C)C[C@H](N(C)C)[C@H]2O)[C@](C)(O)C[C@@H](C)C(=O)[C@H](C)[C@@H](O)[C@]1(C)O`, with “inactive”; and `CCC(C)(C)C(=O)O[C@H]1C[C@@H](C)C=C2C=C[C@H](C)[C@H](CC[C@@H]3C[C@@H](O)CC(=O)O3)[C@H]21`, with “inactive”.
With `CN(C)c1ccc(N=NS(=O)(=O)O)cc1`, the compound was classed as inactive.
For `O=C(O)c1cc(N=Nc2ccc(S(=O)(=O)Nc3ccccn3)cc2)ccc1O`, the outcome was inactive.

System in a further assay: not listed separately
The assay is described as follows: CCTE_Deisenroth_5AR_NBTE_acceptor: CCTE's 5alpha-reductase NanoBRET Target Engagement Assay - Autofluorescence Screen, Deisenroth Lab (AID 2284321).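 Note: compound fluorescence in the acceptor channel under 460 nm excitation flags autofluorescence artifacts.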 The note with it: actives raise or lower the signal. The essentials: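 Using three independent plate-reader runs, nominal 100 uM chemicals were checked for intrinsic fluorescence (ex 460 nm). DMSO defined the baseline for bidirectional fitting.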
Background: In BRET a luciferase serves as donor, and the signal depends on an acceptor being close.
Turning to `Nc1ccc(Nc2ccccc2)cc1`, the AC50 is 31.5 µM (active).
In the case of `CCOC(=O)c1ccc(C2CCC(NC[C@H](O)COc3ccc(O)c(NS(C)(=O)=O)c3)CC2)cc1` (stereo partly specified), the AC50 was 50 µM (active).
As for `O=C(OC[C@H]1O[C@@H](OC(=O)c2cc(O)c(O)c(OC(=O)c3cc(O)c(O)c(O)c3)c2)[C@H](OC(=O)c2cc(O)c(O)c(OC(=O)c3cc(O)c(O)c(O)c3)c2)[C@@H](OC(=O)c2cc(O)c(O)c(OC(=O)c3cc(O)c(O)c(O)c3)c2)[C@@H]1OC(=O)c1cc(O)c(O)c(OC(=O)c2cc(O)c(O)c(O)c2)c1)c1cc(O)c(O)c(OC(=O)c2cc(O)c(O)c(O)c2)c1`, the compound was classed as inactive.
Still for that read-out and setting: the result for `CC[C@H]1OC(=O)[C@H](C)[C@@H](O[C@H]2C[C@@](C)(OC)[C@@H](O)[C@H](C)O2)[C@H](C)[C@@H](O[C@@H]2O[C@H](C)C[C@H](N(C)C)[C@H]2O)[C@](C)(O)C[C@@H](C)C(=O)[C@H](C)[C@@H](O)[C@]1(C)O` reads “inactive”; that for `CCC(C)(C)C(=O)O[C@H]1C[C@@H](C)C=C2C=C[C@H](C)[C@H](CC[C@@H]3C[C@@H](O)CC(=O)O3)[C@H]21`, “inactive”.
Consider `CN(C)c1ccc(N=NS(=O)(=O)O)cc1`, for which the call was inactive.
The same measure, in the same setting: then `O=C(O)c1cc(N=Nc2ccc(S(=O)(=O)Nc3ccccn3)cc2)ccc1O`, with “inactive”.

The subject of a further assay is SRD5A2 (gene 6716). The assay is described as follows: CCTE_Deisenroth_5AR_NBTE_ratio: CCTE's 5alpha-reductase NanoBRET Target Engagement Assay - Ratio, Deisenroth Lab (AID 2284322). The note with it: actives raise or lower the signal. In outline: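 HEK293T transiently expressing SRD5A2-NanoLuc; cells exposed to chemical (8-point, 10 nM - 29.9 uM) for 5 h total, testosterone tracer added for final 2 h. NanoBRET acceptor/donor ratio (650/460 nm), bidirectional fit vs DMSO.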
Regarding `CCOC(=O)c1ccc(C2CCC(NC[C@H](O)COc3ccc(O)c(NS(C)(=O)=O)c3)CC2)cc1` (stereo partly specified), the AC50 was 79.2 µM (active).
As to `O=C(OC[C@H]1O[C@@H](OC(=O)c2cc(O)c(O)c(OC(=O)c3cc(O)c(O)c(O)c3)c2)[C@H](OC(=O)c2cc(O)c(O)c(OC(=O)c3cc(O)c(O)c(O)c3)c2)[C@@H](OC(=O)c2cc(O)c(O)c(OC(=O)c3cc(O)c(O)c(O)c3)c2)[C@@H]1OC(=O)c1cc(O)c(O)c(OC(=O)c2cc(O)c(O)c(O)c2)c1)c1cc(O)c(O)c(OC(=O)c2cc(O)c(O)c(O)c2)c1`, the result was inactive.
Still for that read-out and setting: then `CC[C@H]1OC(=O)[C@H](C)[C@@H](O[C@H]2C[C@@](C)(OC)[C@@H](O)[C@H](C)O2)[C@H](C)[C@@H](O[C@@H]2O[C@H](C)C[C@H](N(C)C)[C@H]2O)[C@](C)(O)C[C@@H](C)C(=O)[C@H](C)[C@@H](O)[C@]1(C)O`, with “inactive”.
Same read-out and setting: the result for `CCC(C)(C)C(=O)O[C@H]1C[C@@H](C)C=C2C=C[C@H](C)[C@H](CC[C@@H]3C[C@@H](O)CC(=O)O3)[C@H]21` reads “inactive”.
As for `CN(C)c1ccc(N=NS(=O)(=O)O)cc1`, the AC50 was 64.2 µM (active).
The same measure, in the same setting: the result for `O=C(O)c1cc(N=Nc2ccc(S(=O)(=O)Nc3ccccn3)cc2)ccc1O` reads 58.5 µM (active).

System in a further assay: not listed separately
The experiment in a line: TAMU_PeakParms_SingleDonor1434_Asystole: Texas A&M University (TAMU) 1.5-hr Human Induced Pluripotent Stem Cell (iPSC)-derived Cardiomyocytes Calcium (Ca+2) Flux Assay for Cardiotoxicity: Asystole (quiescence of beating) (AID 2284328; active = hit-call score of the fitted dose curve at least 0.9, where 1 is the maximum).
Conditions: not given
The essentials: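 Human iPSC-derived cardiomyocytes (donor 1434) were exposed to 0.2, 1, 10 and 100 uM compound in 0.5% DMSO for 90 min at 37C. Ca2+-dye fluorescence gave average peak frequency; POD is EC95, a 95% beat-rate drop versus DMSO.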
Turning to `CCCCCCc1ccc(O)cc1O`, the outcome was inactive.
On the same count and under the same terms, the result for `NC(=O)NO` reads “inactive”; that for `O=C1CCC(N2C(=O)c3ccccc3C2=O)C(=O)N1` (stereo unspecified), “inactive”.

The subject of another assay is Brachyury (BRA) Protein Expression, Deisenroth Lab, TBXT (gene 6862). The assay is described as follows: CCTE_Deisenroth_DEVTOX-GLR_legacy_Bra: (Legacy) CCTE's DevTox GLR-Endo Assay Evaluation of Brachyury (BRA) Protein Expression, Deisenroth Lab (AID 2284329).
Conditions: not given
In outline: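 RUES2-GLR human pluripotent cells differentiated 48 h with two 24-h-interval chemical exposures (1 nM - 200 uM, 10 points); fixed, nuclear-stained, imaged. Bra+ cell percentage (intensity 5x BMAD above pluripotent control median) fitted relative to 0.2% DMSO.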
Turning to `C[C@](N)(Cc1ccc(O)c(O)c1)C(=O)O`, the outcome was inactive.
The same measure, in the same setting: then `NC(=O)NO`, with “inactive”.
Consider `CC[C@H](C)C(=O)O[C@H]1C[C@@H](C)C=C2C=C[C@H](C)[C@H](CC[C@@H]3C[C@@H](O)CC(=O)O3)[C@H]21`, for which the AC50 is 37.6 µM (active).
For `O=C(O)c1cc(N=Nc2ccc(S(=O)(=O)Nc3ccccn3)cc2)ccc1O`, the call was inactive.
With `O=C1CCC(N2C(=O)c3ccccc3C2=O)C(=O)N1` (stereo unspecified), the compound was classed as inactive.
